Records with an inconclusive call do not appear.

The experiment is described as follows: Confirmation Concentration-Response Assay for Agonists of the Thyroid Stimulating Hormone Receptor. Further: reference of the scale not given here. Particulars: HEK293 TSHR-CNG cells, membrane potential dye, cAMP; measured here: parental HEK293 counter-screen max. The essentials:
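TSHR+CNG HEK293 cells plated 20–36 h; membrane potential dye + 100 uM RO 20-1724, 60 min RT; cpd 30 min; fluorescence em 590 nm, bottom read. Parental CNG cells counterscreen endogenous targets.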
Background: Counterscreens check selectivity or assay interference.
For `CC1(C)c2ccccc2N2CCC(=O)NC21/C=C/c1ccco1` (stereo not given), the max response is 13.4%.

On to `Nc1cc(CN2C(=O)c3ccccc3C2=O)cc(Cl)c1O`, for which the max response was determined as 4.5%.

On to `O=C(CN(Cc1ccc(F)cc1)S(=O)(=O)c1ccccc1)N1CCCCC1`, for which the max response was -6.59%.

Turning to `COc1ccc(CNc2nc(SC)n[nH]2)cc1OC`, the max response was 3.91%.

Turning to `COc1ccc(C2Nc3ccccc3C(=O)N2Cc2ccco2)cc1COc1ccc(NC(C)=O)cc1` (stereo not given), the max response came out at 21.9%.

Take `O=C1N(c2ccccc2)C2CS(=O)(=O)CC2N1c1ccc(Cl)c(Cl)c1` (stereo not given): the max response was -23.3%.

In the case of `COC(=O)C1=C(C)OC(N)=C(C#N)C1c1c(C)nn(-c2ccccc2)c1Cl` (stereo not given), the max response came out at 6.03%.

Regarding `O=C1C=C(NCc2ccccc2)C2(CCCCC2)O1`, the max response is 16.9%.

Consider `c1ccc(-n2cnc3cc(NCc4ccncc4)ccc32)cc1`, for which the max response was determined as 1.12%.

Take `Cc1cc(C)nc(N(C#N)CC(=O)N2CCC(C(N)=O)CC2)n1`: the max response was -13.4%.

Turning to `CC(c1ccco1)N(C(=O)c1ccc(Cl)s1)c1ccccn1` (stereo not given), the max response stood at 8.8%.

Regarding `CCOc1ccc(N(C(C)C(=O)Nc2ccc(OC)cc2)S(C)(=O)=O)cc1` (stereo not given), the max response was -4.4%.

Consider `Cc1ccccc1-c1nc(CN2CCC(C(=O)N3CCN(c4ccccn4)CC3)CC2)c(C)o1`, for which the max response turned out to be 17.1%.

Consider `CCN(c1ccccc1)S(=O)(=O)c1ccc(Oc2ccc(-n3ccnc3)cc2)nc1`, for which the max response is -1.61%.

On to `Cc1ccc(S(=O)(=O)N2CCC(C(=O)NCCCN3CCCCCC3)CC2)cc1`, for which the max response is -4.36%.

Take `Cc1ccc(S(=O)(=O)NC(=O)Nn2c(C)nnc2C)cc1`: the max response was determined as 1.93%.

`O=S1(=O)N=C(Oc2ccccc2)c2ccccc21`: the max response was -6.77%.

On to `Cn1cccc1Cc1nnc(SCC(N)=O)n1CCc1ccccc1`, for which the max response came out at 3.14%.

In the case of `Cc1ccc(C)c(Cn2c(C(C)O)nc3ccccc32)c1` (stereo not given), the max response is -2.8%.

For `C=CCn1c(NCc2ccc3c(c2)OCO3)nc2ccccc21`, the max response is 13.4%.

Consider `Nc1ccc2c(c1)COc1ccccc1O2`, for which the max response is -5.76%.

As for `Cc1occc1-c1nnc(SCC(=O)Nc2ccccc2)n1C(C)c1ccccc1` (stereo not given), the max response was -10%.

For the compound `CCOc1ccc(N(CC(=O)NC(C)(C)C)S(=O)(=O)c2c(C)noc2C)cc1`, the max response turned out to be 6.91%.

In the case of `Cc1oc(-c2cccc(Cl)c2)nc1CN1CCCC(C(=O)NC(C)c2ccc3c(c2)OCCO3)C1` (stereo not given), the max response amounted to 8.77%.

`Cc1onc(-c2ccccc2)c1C(=O)N1CCCSC1=Nc1ccccc1`: the max response came out at 18.9%.

Consider `Cc1cnc(NC(=O)c2ccc3c(c2)C(=O)N(Cc2ccco2)C3=O)s1`, for which the max response was -10.7%.

`Cn1c(=O)[nH]c(=O)c2c1nc(N1CCCCCC1)n2CCCSc1nc2ccccc2o1`: the max response was determined as 12.7%.

Consider `O=S(=O)(c1ccccc1)N1CCN(C2CCN(Cc3ccccc3)CC2)CC1`, for which the max response was found to be 0.84%.

Regarding `CCc1ccc(-c2nc(CN3CCC(C(=O)N4CCN(c5ccccc5)CC4)CC3)c(C)o2)cc1`, the max response came to 12.8%.

With `O=C(Nc1ccc(N2CCOCC2)cc1)C1CC1`, the max response came out at 5.07%.

The values are drawn from PubChem BioAssay AID939 (National Center for Advancing Translational Sciences (NCATS), 2007).
